Bioassay records (PubChem BioAssay)
aSyn yeast inh = qHTS of alpha-syn Inhibitors. Yeast expressing alpha-synuclein, growth rescue, BacTiter-Glo, 24 h. Potency, µM (doses to about 46.1 µM), usual class: activators. actives 0.14% (n = 370,000); note: nearly all actives have a fitted effect of over 65% in size
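Screening used galactose-induced yeast with toxic alpha-synuclein levels, exposed to compound for 24 hr at 30 deg C. Cell growth, read with BacTiter-Glo luminescence, gave the measured signal.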
FUS yeast rescue = qHTS for Suppressors of FUS Proteinopathy: Primary screen using FUS-linked yeast assay. AID 1347120, 2019. Potency, µM (top dose mostly 76.6 µM), hits mostly activators. S. cerevisiae FUS-expressing, growth rescue, OD600, 24 h. actives 0.24% (n = 390,000); note: nearly all actives have a fitted effect of over 55% in size
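Toxicity suppression screen in FUS-yeast. Cells induced with 2% galactose, starting OD 0.005, treated 24hr at 30C with compounds at multiple final concentrations; growth by OD600.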
TDP43 rescue = qHTS of TDP-43 Inhibitors. TDP-43 expressing yeast growth rescue, BacTiter-Glo, 24 h. Potency, µM (series often up to 46.1 µM), hits mostly activators. actives 1.8% (n = 410,000). AID 652104, 2013; note: nearly all actives have a fitted effect of over 50% in size
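In this qHTS, compounds that restore growth of yeast expressing TDP-43 appear as activators. Cells (OD600=0.02, galactose medium, raffinose-pregrown) are incubated with compound 24 hr at 30 deg C and growth is quantified by BacTiter-Glo.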
Abeta rescue = qHTS for compounds that reverse cellular toxicity of Amyloid beta (A-beta) peptide in yeast: Primary Screen. yeast expressing A-beta42, growth rescue, OD600, 48 h; response scale: 0% DMSO, 100% iron-clioquinol control. Potency, µM (titrated, usually from 46.1 µM), hits mostly activators. actives 0.063% (n = 410,000). AID 1347071, 2019; note: nearly all actives have a fitted effect of over 55% in size
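Yeast A-beta toxicity model in growth medium with pinned compounds, 48 h at 30 C; growth read as absorbance at 600 nm. Normalized to FeCl3/clioquinol equimolar mix (positive) and DMSO (negative).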
Each line names hits and unclear results; the compound was inactive in the other large screens. Sampled rows, rich in hits. Any-hit rate of the full collection: about 2.1%. Calls come from the whole dose curve; as a rule, active = well fitted curve in the direction sought with a large enough effect; inconclusive = small, poorly fitted or top-dose-only effect, or another doubt; inactive = no such curve, though single readings can be large; an effect the other way counts as inactive or inconclusive.

COc1ccc2[nH]c(-c3ccccc3)cc2c1	TDP43 rescue 12.6µM
CC(C)CC(=O)Nc1sc2c(c1C(=O)O)CCCCC2	TDP43 rescue 11.2µM
O=C(Nc1cccc2c1[nH]c(=O)c1ccccc12)C(F)(F)F	none
CCOC(=O)N1C(=O)C[C@](Sc2ccc(OC)cc2)(C(=O)N2CCN(c3ncccn3)CC2)[C@H]1c1ccc(OC)cc1	none (no result: aSyn yeast inh, TDP43 rescue, Abeta rescue)
CCOc1ccc(C(=O)OC(C)C(=O)N2CCN(Cc3ccccc3)CC2)cc1 (stereo unspecified)	TDP43 rescue 3.2µM
CCN1CCN(c2c(S(=O)(=O)c3ccc(OC)cc3)cnc3cc(OC)c(OC)cc23)CC1	none (no result: aSyn yeast inh)
COCCCNC(=O)C[C@H]1C[C@@]2(C(=O)OC)C(=C[C@H](C3CCCC3)O[C@@H]2C)N(Cc2ccco2)C1=O	none (no result: aSyn yeast inh, TDP43 rescue, Abeta rescue)
Cc1cccc2sc(NC(=O)CN(C)S(=O)(=O)c3cccs3)nc12	TDP43 rescue 15.8µM
C[C@H](CCCCC1(C)OCCO1)CCC(=O)N(c1ccccc1)c1ccccc1	none (no result: aSyn yeast inh, TDP43 rescue, Abeta rescue)
Cc1ccc(CSc2nnc(-c3cccs3)n2C)cc1	TDP43 rescue inconclusive
COc1ccc(NC(=O)c2c(NC(=O)COc3ccc(Cl)cc3)sc3c2CCCCC3)cc1	TDP43 rescue 8.9µM (no result: aSyn yeast inh)
COCCn1c(CN2CCN(c3cccc(Cl)c3)CC2)nc2c1c(=O)n(C)c(=O)n2C	none
COC(=O)c1ccc(Cn2ccc3ccc(-c4ccc5ccn(Cc6ccc(C(=O)OC)cc6)c5c4)cc32)cc1	none (no result: aSyn yeast inh, TDP43 rescue, Abeta rescue)
CCOC(=O)C1CCN(C(=O)C(C)(C)NC(=O)Nc2ccc3c(c2)CCC3)CC1	none (no result: aSyn yeast inh, TDP43 rescue, Abeta rescue)
COc1ccc2c(c1)CC/C2=N\OC(=O)c1ccccc1C	TDP43 rescue inconclusive
CC(=O)Nc1cccc2c1Cc1cc([N+](=O)[O-])ccc1-2	none (no result: FUS yeast rescue)
C[C@H](CO)N1C[C@H](C)[C@H](CN(C)S(=O)(=O)c2ccccc2)Oc2ccc(NC(=O)NC3CCCCC3)cc2CC1=O	FUS yeast rescue 22.4µM
Oc1ccc(Oc2ccccc2F)c2cccnc12	none (no result: aSyn yeast inh, TDP43 rescue, Abeta rescue)
Cc1ccccc1Cn1cnc2c([N+](=O)[O-])c(C)c(C)cc21	TDP43 rescue 13µM
Cc1ccc(CNC(=O)c2ccc(N3CCC4(CC3)CC(c3cccc(Br)c3)=NO4)c(NC(=O)c3ccc(Br)cc3)c2)cc1	aSyn yeast inh inconclusive
COc1ccc(-c2cc3c(c4c2ccn4C)C2CCC3O2)cn1 (stereo unspecified)	aSyn yeast inh inconclusive, TDP43 rescue 13µM
CC1=CCC2C(=O)N(c3cccc(C(=O)Nc4ccc(Cl)cc4)c3)C(=O)C2C1 (stereo unspecified)	TDP43 rescue inconclusive, Abeta rescue 14.1µM
O=C1[C@@H]2CSC(c3ccc(Cl)cc3)N2C(=O)N1c1ccccc1 (stereo partly specified)	TDP43 rescue 35µM (no result: aSyn yeast inh)
COc1cc(/C=C/C(=O)Nc2cc(C(F)(F)F)ccc2Cl)cc(OC)c1OC	TDP43 rescue 22.4µM
COc1ccc2c(c1)CC=C1C2CCC2(C)C(=O)C(=NO)CC12 (stereo unspecified)	TDP43 rescue 11µM
O=C(OCC#CCSc1nnc(-c2cccc3ccccc23)o1)C1CCC1	none (no result: aSyn yeast inh, TDP43 rescue, Abeta rescue)
CCSc1ccc([C@@H]2[C@@H]3C(=O)N(CC)C(=O)[C@@H]3[C@]3(C(=O)OC)CCCCN23)cc1	TDP43 rescue 25µM
COc1cccc(N2CCN(C(=O)CCc3c(C)nc4c(c3C)c(=O)n(C)c(=O)n4C)CC2)c1	none (no result: aSyn yeast inh)
O=Cc1c(-c2ccc(F)cc2)nc2ccccn12	none
O=C1c2[nH]nc(-c3ccccc3O)c2C(c2cccc(Cl)c2)N1Cc1ccco1 (stereo unspecified)	FUS yeast rescue inconclusive, TDP43 rescue inconclusive
C[C@@H]1Cc2cc(O)cc(O)c2C(=O)O1	none (no result: aSyn yeast inh, TDP43 rescue, Abeta rescue)
O=C1OCCC1Sc1nc2cc(Cl)ccc2n1Cc1ccccc1 (stereo unspecified)	TDP43 rescue 35µM
CCc1c(C)sc(NC(=O)CC#N)c1C#N	FUS yeast rescue 10µM
CC(=O)C1=C(c2ccc(Cl)c(Cl)c2)N(C(C)=O)n2c(C)nnc2S1	TDP43 rescue inconclusive (no result: aSyn yeast inh)
Cc1ccc(S(=O)(=O)N2C[C@H]3[C@H]4C(=O)N(Cc5ccccc5)C(=O)[C@H]4CC(=O)[C@H]3[C@@H]2c2ccccc2F)cc1	FUS yeast rescue 17.8µM
O=C(Nc1ccc(Nc2ccccc2)cc1)C(Cl)(Cl)Cl	TDP43 rescue 35µM (no result: FUS yeast rescue)
COC(=O)[C@]12C[C@H](CC(=O)NCc3ccc(OC)c(OC)c3)C(=O)N(CCC3=CCCCC3)C1=C[C@H](C1CCCC1)O[C@@H]2C	FUS yeast rescue 14µM (no result: aSyn yeast inh, TDP43 rescue, Abeta rescue)
Cc1cc(C)nc(Sc2ncnc3sc4c(c23)CCC4)n1	TDP43 rescue 20µM
COc1ccc(N2C(=O)CC(SCc3ccc(Cl)cc3)C2=O)cc1 (stereo unspecified)	TDP43 rescue 22µM
CC(=O)N1N=C(c2ccco2)CC1c1ccc(Br)cc1 (stereo unspecified)	TDP43 rescue 20µM
CCN=c1scc(C)n1/N=C/c1ccc(O)c(O)c1O	none (no result: FUS yeast rescue)
FC(F)(F)c1cc(CCN2C(=S)NC[C@@H]2Cc2ccccc2)cc(C(F)(F)F)c1	FUS yeast rescue inconclusive, TDP43 rescue 22µM, Abeta rescue inconclusive
CCc1cccc(NC(=O)c2cc3c(=O)n(Cc4ccc(OC)cc4)ccc3nc2C)c1	none (no result: aSyn yeast inh)
COc1cc2ccccc2cc1C(=O)N1CCN(c2nc3c(F)cc(F)cc3s2)CC1	FUS yeast rescue inconclusive, TDP43 rescue 16µM (no result: aSyn yeast inh)
COCCNC(=O)C[C@H]1CC[C@H]2[C@@H](COc3ccc(NS(=O)(=O)c4ccc(Cl)cc4)cc3C(=O)N2C)O1	none (no result: aSyn yeast inh, TDP43 rescue, Abeta rescue)
Cc1cccc(Nc2nc(-c3ccc(O)c(O)c3)cs2)n1	none
CCc1cc(C(=O)Nc2ccc(S(=O)(=O)NC3=NCCCCC3)cc2)sc1C	FUS yeast rescue 25µM
CC(C)N(Cc1nccn1C)C(=O)c1cc(COc2cccc(C(F)(F)F)c2)on1	none
O=C(CSc1nc(O)cc(=O)n1-c1ccccc1)Nc1ccc(Br)cn1	FUS yeast rescue 28µM (no result: TDP43 rescue)
CCCCN(C)CCNC(=O)c1ccc(Cn2c(=O)[nH]c3cc(OC)c(OC)cc3c2=O)cc1	none (no result: aSyn yeast inh)
CCCCC1=CC2=C(c3ccco3)C(=O)C(C)(OC(=O)c3ccc(OC)cc3)C(=O)C2=CN1CCCCO (stereo unspecified)	FUS yeast rescue inconclusive
N#C[C@@H]1N[C@H](CO)[C@@H]1c1ccccc1	none (no result: aSyn yeast inh, TDP43 rescue, Abeta rescue)
O=[N+]([O-])c1ccc(O)c(/C=N/Nc2nc3ccccc3[nH]2)c1	none (no result: FUS yeast rescue)
CC(=O)C1=C(c2ccc(Cl)c(Cl)c2)N(C(C)=O)n2cnnc2S1	TDP43 rescue 10µM (no result: aSyn yeast inh)
Clc1ccc2c(c1)c1cc(Cl)ccc1n2CN1CCOCC1	TDP43 rescue 6.3µM
COc1ccc2c(c1)CC/C(=C/c1ccncc1)C2=O	none
O=[N+]([O-])c1cccc(N/N=C/c2cc([N+](=O)[O-])ccc2O)c1	none
CC(=O)Nc1ccc(NC(=S)NC(=O)/C=C/c2ccco2)cc1	FUS yeast rescue inconclusive
COc1ccccc1C(=O)O/N=C(\N)c1ccccc1Cl	TDP43 rescue 15.8µM
Cc1ccc(Cl)cc1N1CCN(Cc2nc3c(c(=O)[nH]c(=O)n3C)n2Cc2ccccc2F)CC1	TDP43 rescue 11µM
COc1ccccc1CNC(=O)C(=O)NCC(c1cccs1)S(=O)(=O)c1ccc(F)cc1 (stereo unspecified)	FUS yeast rescue 28µM (no result: aSyn yeast inh)
O=C(NCc1ccc(Cl)cc1)c1csc(-c2cccnc2)n1	TDP43 rescue 16µM
O=C1c2ccsc2SCCN1Cc1ccc(F)cc1	aSyn yeast inh inconclusive, TDP43 rescue inconclusive
Nc1[nH]c(C(=O)c2ccccc2)c(-c2ccc(Cl)cc2Cl)c1C(=O)NCCC1=CCCCC1	none (no result: aSyn yeast inh, TDP43 rescue, Abeta rescue)
O=[N+]([O-])c1cccnc1Sc1ccc(Br)cc1	TDP43 rescue 13µM
O=[N+]([O-])c1ccc(/C=[N+](\[O-])CCO)o1	TDP43 rescue 11.2µM
O=C(Nc1nc2cc3c(cc2s1)OCO3)C1CCCCC1	none
C[C@H](CO)N1C[C@H](C)[C@@H](CN(C)S(=O)(=O)c2cccs2)Oc2c(NC(=O)Nc3ccccc3)cccc2C1=O	FUS yeast rescue inconclusive
